Screening results deposited in PubChem by several laboratories.
Compounds with a hit are over-represented: about 1.2% of the library has one in this group of screens.
PfHsp40 rescue: compounds rescuing yeast from Plasmodium falciparum HSP40 toxicity; S. cerevisiae expressing PfHsp40, growth rescue, ATP luminescence; growth rescue, % at 12.5 µM; hit rate 0.68% among 340,000; in the data active = growth rescue above about 28%, passing the limit was not always enough;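 note: yeast W303a lacking pdr1 and pdr3 grown in galactose medium; growth measured after three days at 30 °C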
PrP UTR inh: inhibition of PrP 5' UTR reporter expression | cell-based PrP 5' UTR mRNA reporter, plate reader | inhibition, % (no concentration beside the values) | hit rate 0.35% among 340,000; in the data active = inhibition above about 52%; note: 0 = median of the neutral control wells
ugtP null kill: compounds lethal to S. aureus RN4220 ugtP deletion mutant; OD600 growth, 16 h; growth inhibition, % (test concentration not listed); hit rate 0.54% among 330,000; in the data active = growth inhibition above about 68%;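 note: plate controls were untreated wells for no effect and antibiotic for full effect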
Sa RN4220 lethal: kills Staphylococcus aureus RN4220; S. aureus RN4220 growth, OD600, 16 h; hit rate 0.33% among 330,000; inhibition, % (test concentration not listed); in the data active = inhibition above about 85%;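 note: plate controls were untreated cells for no effect and reference antibiotic for full effect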
TcdB GH inh: inhibitors of Clostridioides difficile toxin B glycohydrolase | P18177 | TcdB glycohydrolase enzymatic assay, plate reader | inhibition, % at 9.99 µM | hit rate 0.24% among 350,000; in the data active = inhibition above about 10%
Target sequence (P18177 whole entry, looked up): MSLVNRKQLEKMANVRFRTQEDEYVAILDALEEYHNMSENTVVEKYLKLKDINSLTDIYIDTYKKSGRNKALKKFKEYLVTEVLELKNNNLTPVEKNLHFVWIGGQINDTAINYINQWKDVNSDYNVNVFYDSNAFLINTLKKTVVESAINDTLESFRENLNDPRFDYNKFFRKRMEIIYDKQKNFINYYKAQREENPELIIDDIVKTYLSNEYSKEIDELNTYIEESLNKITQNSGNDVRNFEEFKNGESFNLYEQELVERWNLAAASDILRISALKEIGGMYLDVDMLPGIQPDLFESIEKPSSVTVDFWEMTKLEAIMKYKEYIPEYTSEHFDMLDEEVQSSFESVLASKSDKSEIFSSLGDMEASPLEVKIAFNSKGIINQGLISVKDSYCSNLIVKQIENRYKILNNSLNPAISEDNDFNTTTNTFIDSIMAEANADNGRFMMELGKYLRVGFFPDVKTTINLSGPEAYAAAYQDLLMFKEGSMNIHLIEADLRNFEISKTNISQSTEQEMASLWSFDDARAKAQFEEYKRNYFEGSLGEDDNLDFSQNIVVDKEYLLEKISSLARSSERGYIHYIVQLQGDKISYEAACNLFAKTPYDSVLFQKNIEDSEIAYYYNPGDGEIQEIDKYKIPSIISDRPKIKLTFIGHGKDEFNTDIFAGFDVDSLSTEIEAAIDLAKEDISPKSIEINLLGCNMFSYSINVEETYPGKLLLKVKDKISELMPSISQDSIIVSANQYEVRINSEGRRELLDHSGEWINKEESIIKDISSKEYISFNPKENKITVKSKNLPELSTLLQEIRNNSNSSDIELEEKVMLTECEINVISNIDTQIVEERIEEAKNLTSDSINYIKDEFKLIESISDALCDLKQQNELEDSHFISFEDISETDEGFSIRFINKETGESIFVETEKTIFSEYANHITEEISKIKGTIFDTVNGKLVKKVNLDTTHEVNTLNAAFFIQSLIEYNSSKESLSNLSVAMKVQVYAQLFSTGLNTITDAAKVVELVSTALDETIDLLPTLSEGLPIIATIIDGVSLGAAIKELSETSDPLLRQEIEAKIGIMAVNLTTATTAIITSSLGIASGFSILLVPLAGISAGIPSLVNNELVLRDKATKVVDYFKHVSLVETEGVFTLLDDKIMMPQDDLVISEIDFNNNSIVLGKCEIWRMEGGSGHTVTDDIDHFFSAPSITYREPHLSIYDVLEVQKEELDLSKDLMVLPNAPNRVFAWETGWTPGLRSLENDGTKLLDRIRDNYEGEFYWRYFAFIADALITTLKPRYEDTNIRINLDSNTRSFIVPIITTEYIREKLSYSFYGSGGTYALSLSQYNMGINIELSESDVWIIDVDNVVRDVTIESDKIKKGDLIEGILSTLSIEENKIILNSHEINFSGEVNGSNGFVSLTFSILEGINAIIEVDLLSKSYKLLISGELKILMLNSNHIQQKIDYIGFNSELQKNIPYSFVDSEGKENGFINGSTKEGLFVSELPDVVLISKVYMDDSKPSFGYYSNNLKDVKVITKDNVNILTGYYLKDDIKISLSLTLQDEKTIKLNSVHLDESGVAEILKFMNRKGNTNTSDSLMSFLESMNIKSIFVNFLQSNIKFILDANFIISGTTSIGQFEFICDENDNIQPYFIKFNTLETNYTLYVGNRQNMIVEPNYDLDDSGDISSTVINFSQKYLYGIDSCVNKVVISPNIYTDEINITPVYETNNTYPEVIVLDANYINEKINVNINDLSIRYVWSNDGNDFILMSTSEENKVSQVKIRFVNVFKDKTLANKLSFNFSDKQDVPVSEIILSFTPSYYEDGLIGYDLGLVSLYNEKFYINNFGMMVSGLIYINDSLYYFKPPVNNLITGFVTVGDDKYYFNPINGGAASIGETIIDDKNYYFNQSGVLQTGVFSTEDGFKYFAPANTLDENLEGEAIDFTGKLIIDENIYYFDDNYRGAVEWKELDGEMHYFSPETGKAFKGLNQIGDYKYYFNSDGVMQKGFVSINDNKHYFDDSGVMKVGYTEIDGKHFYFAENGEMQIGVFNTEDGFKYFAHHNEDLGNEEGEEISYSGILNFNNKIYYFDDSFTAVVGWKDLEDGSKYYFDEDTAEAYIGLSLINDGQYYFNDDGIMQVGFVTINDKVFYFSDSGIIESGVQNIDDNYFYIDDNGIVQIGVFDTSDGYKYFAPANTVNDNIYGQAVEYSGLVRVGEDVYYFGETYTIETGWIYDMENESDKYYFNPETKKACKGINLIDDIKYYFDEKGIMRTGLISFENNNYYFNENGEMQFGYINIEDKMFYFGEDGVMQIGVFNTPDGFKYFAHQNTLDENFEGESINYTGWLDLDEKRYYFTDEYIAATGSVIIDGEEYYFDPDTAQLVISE
PrP UTR cherry: prion 5' UTR mRNA inhibition, cherry-pick retest; shares compounds with PrP UTR inh; cell-based prion protein 5' UTR reporter, plate reader; inhibition, % at 2.5 µM; hit rate 48% among 1,100; AID 504592; in the data active = inhibition above about 54%
* marks the source's active call; other numbers are inactive results; . = no result shown.

SMILES | PfHsp40 rescue | PrP UTR inh | ugtP null kill | Sa RN4220 lethal | TcdB GH inh | PrP UTR cherry
COc1ccc2nc(C)cc(SCC(=O)NN=Cc3ccco3)c2c1 | . | . | 2.9 | 0.8 | . | .
CCN1CC2C3C(=O)N(C)C(=O)C3[C@](CC)(C1=O)N2C(=O)c1ccccc1 (stereo partly drawn) | . | . | -2.6 | 6.1 | . | .
CCOc1cc(/C=C/C(=O)c2ccc3c(c2)OCCO3)ccc1OCC(=O)N(C)C | -0.3 | 60.4* | 3.6 | 0.5 | 0.8 | -7.0
Cc1noc(C)c1S(=O)(=O)Nc1ccc2c(c1)C(=O)N([C@H](C)CO)C[C@H](C)[C@H](CN(C)C(=O)c1ccncc1)OCCCC[C@H](C)O2 | . | . | . | . | 0.1 | .
CCOc1cc(C)c(Cl)cc1S(=O)(=O)NC1CC(C)(C)NC(C)(C)C1 | -0.1 | -12.7 | 2.7 | 0.3 | . | .
CO[C@@H]1CC[C@H]2CCN(C)C(=O)[C@H](C)[C@H](OC)CN(C)C(=O)c3cc(C#N)ccc3OC[C@H]1O2 | . | . | . | . | 0.0 | .
COC(=O)C1C(O)=C(C=Nc2ccc3ccccc3c2)C(=O)CC1(C)C (stereo not drawn) | -0.4 | 80.4* | 1.0 | 5.7 | -0.8 | 9.1
C(=N\N1CCN(Cc2ccccc2)CC1)/c1ccc(-c2ccccc2)cc1 | 0.7 | 4.9 | . | . | 1.0 | .
Cc1c(C(=O)NCCSCc2c(F)cccc2Cl)cnn1-c1ccc(F)cc1 | 9.4 | -6.4 | -3.2 | -8.3 | 0.1 | .
C(=N\Nc1ccc2ccccc2n1)/c1ccc2c(c1)OCCO2 | -0.8 | 83.4* | . | . | -1.0 | 68.9*
O=C(Nc1ccccc1F)N1CC(=O)N2[C@@H](CO)[C@@H](c3ccc(-c4cccnc4)cc3)[C@@H]2C1 | . | . | . | . | -0.1 | .
O=S(=O)(NCCc1ccccc1)c1ccc(F)cc1Br | -0.1 | 53.4* | -6.8 | 0.8 | 3.3 | -8.5
CC(C)=C1C(=O)NN(c2ccc(F)c(Cl)c2)C1=O | -1.1 | -17.8 | 2.1 | 0.7 | -2.6 | .
Nc1ccc(-c2ncc(-c3ccccc3)o2)cc1 | 0.2 | 76.2* | -1.0 | 5.9 | -0.9 | 64.2*
O=C(NCC[C@H]1CC[C@@H](NS(=O)(=O)c2cccc(F)c2)[C@@H](CO)O1)C1CC1 | . | . | . | . | 1.5 | .
CCC1(OC(=O)CN)C(=O)OCc2c1cc1n(c2=O)Cc2cc3ccccc3nc2-1 (stereo not drawn) | 1.8 | 82.5* | 3.4 | 3.7 | 0.3 | 88.1*
O=C(O)c1cccc(-c2noc(-c3cccc(Cl)c3)n2)c1 | -0.3 | 81.5* | 9.4 | 18.9 | 0.0 | 84.4*
CC[C@@]1(O)C(=O)OCc2c1cc1n(c2=O)Cc2cc3c(NC(=O)CN)cccc3nc2-1 | -1.5 | 85.0* | 5.2 | 4.6 | 2.6 | 70.5*
c1ccc(C(Nc2cccnc2)c2ccccc2)cc1 | 1.5 | 71.2* | . | . | 0.9 | -12.9
CCCCN(C(=O)c1ccc(Cl)cc1)C1CC2CCC(C1)N2C (stereo not drawn) | -0.8 | 71.8* | 11.5 | 4.5 | 0.6 | -14.0
O=C(NN=Cc1cccnc1)c1ccc(CN2c3cccc4cccc(c34)S2(=O)=O)cc1 | . | . | -1.8 | -9.1 | . | .
O=C(CN1C(=O)c2ccccc2S1(=O)=O)c1ccc(OC(F)F)cc1 | -0.9 | 66.6* | 4.6 | 1.4 | . | 63.8*
Nc1cc(=O)[nH]c(SCCSc2cc(Cl)ccc2Cl)n1 | -0.1 | 57.7* | 2.1 | 2.6 | 0.4 | 39.2
COc1ccc(NC(=O)N(C)CC2Oc3c(NC(=O)c4ccncc4)cccc3C(=O)N(C(C)CO)CC2C)cc1 (stereo not drawn) | . | . | 9.1 | 5.4 | . | .
COc1cccc(C(=O)Nc2ccc3c(c2)OC[C@H](C)N(C(C)=O)C[C@H](C)[C@H](OC)CN(C)C3=O)c1 | . | . | . | . | 0.3 | .
SMILES | PfHsp40 rescue | PrP UTR inh | ugtP null kill | Sa RN4220 lethal | TcdB GH inh | PrP UTR cherry
NC(=O)CC(NC(=O)Cc1cccc2ccccc12)c1ccc(NCc2ccc(F)cc2)c([N+](=O)[O-])c1 (stereo not drawn) | 1.7 | 74.7* | . | . | 0.2 | -27.5
O=C(CN1C(=O)c2ccccc2S1(=O)=O)c1ccc(Cl)cc1Cl | 0.4 | 79.2* | . | . | 0.2 | 81.6*
O=C(NCCNC(=O)c1ccccn1)c1ccc(Cl)cc1 | -1.4 | -4.6 | 8.4 | -3.7 | 0.1 | .
C[C@@H]1CCCCO[C@H](CN(C)CC2CC2)[C@H](C)CN([C@@H](C)CO)C(=O)c2cc(NS(C)(=O)=O)ccc2O1 | . | . | . | . | -0.9 | .
O=C(CN1C(=O)c2ccccc2S1(=O)=O)c1ccc(F)cc1 | 0.2 | 61.8* | -0.6 | 2.1 | 1.1 | 49.1
O=C(C[n+]1ccccc1)N/N=C/c1c(F)cccc1Cl | 1.4 | 58.6* | . | . | -4.9 | -3.5
COc1ccc(C=NNC(=O)c2ccccc2O)cc1Cn1nnc2ccccc21 | . | . | -0.9 | 2.6 | . | .
COc1cccc(CNC(=O)c2ccc3c(c2)N(C)CCS3)c1OC | 1.2 | 58.9* | 16.9 | 17.5 | 1.3 | -30.2
Cc1cnc(C(=O)OC(C)C(=O)Nc2ccc(Oc3ccccc3)cc2)cn1 (stereo not drawn) | -0.2 | 90.1* | 5.1 | 1.6 | -1.7 | -11.7
Cc1ccc(NC(=O)c2cc3ccccc3oc2=O)cc1S(=O)(=O)N(C)C | -0.3 | 90.4* | -6.6 | 1.4 | . | 89.6*
CC(C)N(Cc1cc2ccccc2[nH]c1=O)C(=O)c1cccc([N+](=O)[O-])c1 | -0.9 | 68.2* | 7.5 | 2.2 | 2.2 | -6.8
C=C1C(=O)O[C@@H]2C[C@@H](C)[C@@H]3C=CC(=O)[C@@]3(C)[C@@H](O)[C@H]12 | -1.5 | 56.3* | . | . | 0.6 | 82.4*
O=C(NC1CCCC1)[C@@H]1[C@@H](CO)[C@@H]2Cn3c(cccc3=O)[C@@H]2N1C(=O)NC1CCCC1 | . | . | . | . | -7.0 | .
Cc1cc(=O)oc(C)c1C(=O)N1CCN(C(c2ccccc2)c2ccccc2)CC1 | -0.2 | 72.5* | 0.9 | 6.4 | . | -21.2
Cc1nn(-c2ccccc2)c(C)c1/C=N/NC(=O)c1cc(-c2cccs2)[nH]n1 | 1.8 | 67.5* | . | . | 0.4 | 78.3*
COCC(=O)N1CC(=O)N2[C@H](C1)[C@H](c1ccc(-c3ccncc3)cc1)[C@@H]2CO | . | . | . | . | -2.0 | .
CN(C)c1ccc(CCc2ccc(N)cc2)cc1 | -0.6 | 57.2* | -4.2 | 4.1 | 0.5 | 53.3*
COc1ccc(C=NNC(=O)c2cc(C3CC3)[nH]n2)cc1OC | . | . | 5.7 | 0.9 | . | .
C[C@@H]1CN([C@@H](C)CO)C(=O)c2cccc(NC(=O)c3ccc(-c4nccs4)cc3)c2O[C@@H]1CN(C)Cc1ccc(C(=O)Nc2ccccc2N)cc1 | . | . | . | . | -0.4 | .
Cc1cccc(/C=N/Nc2ccc3ccccc3n2)c1 | 0.0 | 75.5* | . | . | -0.7 | 66.3*
CC(C)NC(=O)Nc1ccc2c(c1)C(=O)N([C@@H](C)CO)C[C@@H](C)[C@H](CN(C)C(=O)Nc1ccc3c(c1)OCO3)OCCCC[C@@H](C)O2 | . | . | . | . | -0.6 | .
Cc1cccc(Oc2nc(-c3ccncc3)nc3ccccc23)c1 | 15.0 | -10.3 | -9.8 | -3.0 | 2.4 | .
CCOc1ccccc1OCCCC(=O)N1CCN(S(=O)(=O)c2ccc(Cl)cc2)CC1 | 9.9 | 87.2* | 1.7 | 9.6 | -0.4 | -10.4
Fc1cccc(/C=N/Nc2nncc3ccccc23)c1 | -1.8 | -2.8 | . | . | 0.4 | .
CC(=O)/C(C#N)=C1\NC(=O)C(Cc2cc(Cl)ccc2Cl)S1 (stereo not drawn) | -0.3 | -17.2 | 13.8 | 38.6 | -0.7 | .
COc1ccc(-c2ccc(=O)[nH]n2)cc1 | -0.9 | -5.2 | 13.7 | 6.6 | 0.1 | .
